Only some compounds are listed: those with a hit (about 4.1% of all), similar ones and a draw of the others.
ABHD5-PLIN5 inh – blocks binding of human ABHD5 to perilipin-5; Q00G26+Q8WTS1; Split G. princeps luciferase complementation, luminescence, 4 h; inhibition, % at 4 µM; 360,000 compounds, 0.78% hits; AID 602281;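 active = inhibition above the mean inhibition across every tested compound plus 3 SD, cut at about 22% in these data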
LEDGF integ inh – blocks HIV-1 LEDGF/p75-dependent DNA integration | TR-FRET IN-LEDGF/p75 DNA integration, Eu/Cy5 | inhibition, % at 3.7 µM | 370,000 compounds, 0.64% hits;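 active = inhibition above the screen-wide mean plus 3 SD, cut at about 13% in these data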;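 note: signal is the Cy5 over europium emission ratio at 671 and 618 nm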
rCAG binder – binds r(CAG) RNA repeats; inhibition, % at 3 µM; r(CAG) RNA repeat, TO-PRO-1 dye displacement fluorescence; AID 651821; 370,000 compounds, 1.3% hits;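 active = inhibition above the plate cutoff, the mean of all test compounds on that plate plus 3 SD, cut at about 35% in these data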;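 note: higher means more dye released from RNA so lower well fluorescence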
MBD2 inh – MBD2-methylated oligo binding inhibition; Q9UBB5; TR-FRET, MBD2 binding to methylated oligonucleotide; inhibition, % at 4.4 µM; 370,000 compounds, 0.31% hits; AID 686964; in the data active = inhibition above about 13%
UHRF1 binding – human UHRF1 methylated DNA binding inhibitors; Q96T88; UHRF1 binding to methylated oligo, TR-FRET; AID 687016; 370,000 compounds, 0.75% hits; inhibition, % at 4.4 µM;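 note: UHRF1 SRA domain binding a hemimethylated CpG hairpin DNA probe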
PRMT1 inh – PRMT1 (human) inhibition, primary screen; Q99873; recombinant PRMT1, activity-based probe fluorescence polarization; inhibition, % at 2.79 µM; 370,000 compounds, 1.3% hits; AID 652257;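 active = inhibition above about 21% made by adding two undisclosed values, limit read from the data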
ABHD5 PLIN5 conf – confirmation of human ABHD5-PLIN5 interaction inhibitors; shares compounds with ABHD5-PLIN5 inh; biochemical ABHD5-PLIN5 interaction, luminescence; inhibition, % at 4 µM; 2,200 compounds, 67% hits; AID 651612; in the data active = inhibition above about 23%
HNF4 split-luc – HNF4 split-luciferase signal hit, counter-screen; shares compounds with ABHD5-PLIN5 inh; HNF4 dimerization, luminescence, biochemical; inhibition, % at 4 µM; 2,200 compounds, 77% hits; AID 651674;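 active = mean inhibition across replicate wells exceeding the computed hit threshold, cut at about 13% in these data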;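 note: light from luciferase halves that rejoin when HNF4 fusion proteins dimerize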
Target sequence (P41235 whole entry, looked up, the tested form may be a part): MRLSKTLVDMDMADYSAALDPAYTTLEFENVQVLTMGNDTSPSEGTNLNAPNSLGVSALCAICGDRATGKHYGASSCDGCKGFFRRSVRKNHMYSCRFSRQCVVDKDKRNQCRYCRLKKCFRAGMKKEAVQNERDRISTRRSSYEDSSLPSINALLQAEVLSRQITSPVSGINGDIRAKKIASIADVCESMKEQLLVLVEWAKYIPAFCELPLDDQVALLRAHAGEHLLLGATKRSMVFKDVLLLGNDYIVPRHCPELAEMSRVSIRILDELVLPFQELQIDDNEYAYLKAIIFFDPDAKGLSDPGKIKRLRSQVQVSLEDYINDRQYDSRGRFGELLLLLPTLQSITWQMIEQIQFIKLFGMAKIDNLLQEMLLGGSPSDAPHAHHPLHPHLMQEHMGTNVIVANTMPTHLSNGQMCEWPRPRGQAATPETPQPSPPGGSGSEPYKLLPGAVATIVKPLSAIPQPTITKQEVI
rCAG binder conf – r(CAG) RNA repeat binding, confirmation; shares compounds with rCAG binder; TO-PRO-1 dye displacement fluorescence; inhibition, % at 3 µM; 4,300 compounds, 70% hits; AID 652065;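 active = inhibition above a per-plate cutoff, the mean inhibition of sample wells plus 3 SD, cut at about 35% in these data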;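 note: loss of TO-PRO-1 fluorescence as compound displaces dye from 1x1 AA loop RNA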
dCAG dye counter – disrupts DNA CAG TO-PRO-1 complex, flagging rCAG hits; shares compounds with rCAG binder; d(CAG) DNA oligo TO-PRO-1 dye displacement, fluorescence; inhibition, % at 3 µM; 4,300 compounds, 94% hits;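 active = inhibition above its plate's cutoff, the mean test-well inhibition plus 3 SD, cut at about 4.8% in these data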;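 note: hits displace the dye from DNA and so lower well fluorescence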
PRMT1 confirm – confirmation of human PRMT1 inhibitors; shares compounds with PRMT1 inh; recombinant His-PRMT1, activity-based probe fluorescence polarization; inhibition, % at 2.79 µM; 3,300 compounds, 42% hits;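 active = mean inhibition across replicates above the hit cutoff derived for the earlier primary screen, cut at about 22% in these data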
UHRF1 ctr MBD2 – counter-screen for MBD2 inhibitors: human UHRF1 methylated DNA binding inhibitors. UHRF1 binding to methylated oligonucleotide, TR-FRET. shares compounds with MBD2 inh. AID 720530. inhibition, % at 4.4 µM. 1,000 compounds, 25% hits;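 note: UHRF1 SRA domain binding a labeled hemimethylated CpG hairpin DNA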
MBD2 confirm – confirmation of human MBD2-DBD methylated oligonucleotide binding inhibitors | TR-FRET MBD2-DBD binding to methylated oligonucleotide | shares compounds with MBD2 inh | AID 720531 | 1,000 compounds, 26% hits | inhibition, % at 4.4 µM; in the data active = inhibition above about 14%
IN multimer act – HIV-1 integrase multimerization activation, counter-screen; activation, % at 7.7 µM; TR-FRET HIV-1 integrase multimerization, biochemical; shares compounds with LEDGF integ inh; AID 1053131; 2,000 compounds, 17% hits; in the data active = activation above about 8.9%
TRFRET interf – optically interferes with TR-FRET readout in LEDGF counter-screen; shares compounds with LEDGF integ inh; 2,000 tested, under 10 active; TR-FRET optical interference counterscreen, HIV-1 IN multimerization; inhibition, % at 7.7 µM; AID 1053135;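 active = inhibition above the mean over all tested compounds plus 3 SD, which no compound reached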
LEDGF integ conf – LEDGF/p75-dependent HIV-1 integration inhibition, confirmation; shares compounds with LEDGF integ inh; inhibition, % at 3.7 µM; 2,000 compounds, 36% hits; TR-FRET LEDGF/p75-dependent HIV-1 integration, biochemical; AID 1053136; in the data active = inhibition above about 14%
Numbers stand for hits; – = inactive; · = not tested or not shown. Cut-off read from the data, not from the text of the source, unless noted: active = inhibition above about 21%; inactive = the rest.

SMILES | ABHD5-PLIN5 inh | LEDGF integ inh | rCAG binder | MBD2 inh | UHRF1 binding | PRMT1 inh | ABHD5 PLIN5 conf | HNF4 split-luc | others
CN1C(=O)C(=Cc2cn(CC(=O)N3CCCC3)c3ccccc23)C(=O)N(C)C1=O | 45 | – | – | – | – | 32 | – | 34 | PRMT1 confirm=–
O=C1NC(=O)C(=Cc2ccc(Sc3ccccc3)o2)C(=O)N1 | 23 | – | – | – | – | – | 96 | 103
Cc1cccc(N2C(=O)NC(=O)/C(=C\C=C\c3ccco3)C2=O)c1 | 24 | 31 | – | – | – | 36 | 93 | 70 | PRMT1 confirm=–;IN multimer act=–;TRFRET interf=–;LEDGF integ conf=28
CNc1cc(Cl)c2nonc2c1[N+](=O)[O-] | 32 | – | – | – | – | 57 | 36 | 80 | PRMT1 confirm=25
CCOP(=O)(OCC)C1(O)C(=O)Nc2ccc(Br)cc21 (stereo not given) | – | – | – | – | – | – | · | ·
O=C1NC(=O)N(c2ccccc2F)C(=O)/C1=C/c1ccc(Oc2ccc([N+](=O)[O-])cn2)cc1 | 24 | – | – | – | – | – | 69 | 47
Cc1ccc(N2C(=O)CC(=O)NC2=O)c(C)c1 | – | – | – | – | – | – | · | ·
CN1C(=O)/C(=C/c2ccc(Cl)s2)C(=O)NC1=S | – | – | – | – | – | – | · | ·
C=C(C)C(Cc1c(OC)ccc(C(=O)/C=C/c2ccc(O)cc2)c1O)OO (stereo not given) | – | – | – | – | – | – | · | ·
O=C(NCCN1CCC2(CC1)C(=O)NCN2c1ccccc1)c1cccs1 | · | – | – | – | – | – | · | ·
COC(=O)C1=C(c2ccc(Cl)c(C(F)(F)F)c2)C[C@@H]2CC[C@H]1N2C(=O)NCc1ccco1 | – | – | – | – | – | – | · | ·
CN1C(=O)C(=Cc2ccccc2OCc2ccc(Cl)cc2)C(=O)N(C)C1=O | – | – | – | – | – | – | · | ·
COC(=O)C1=C(c2cc3ccccc3o2)C[C@@H]2CC[C@H]1N2C(=O)NCc1ccc(C(F)(F)F)cc1 | – | – | – | – | – | – | · | ·
O=C1NC(=O)C(=Cc2ccc(-c3ccc(Cl)cc3)o2)C(=O)N1 | – | · | · | · | · | · | · | ·
O=c1c2ccccc2[se]n1-c1ccccc1 | 81 | – | – | – | – | 95 | 88 | 110
CN1C(=O)C(=Cc2cn(CC(=O)N3CCCCC3)c3ccccc23)C(=O)N(C)C1=O | – | · | · | · | · | · | · | ·
CSc1nc(C)c(Br)c(N2CC2)n1 | – | – | – | – | – | – | · | ·
O=C1NC(=O)N(c2ccc3c(c2)OCO3)C(=O)/C1=C/c1ccsc1 | 30 | – | – | – | – | – | 66 | 55
CN1CCC(O)(c2cccs2)C(C(=O)c2cccs2)C1 (stereo not given) | – | – | – | – | – | – | · | ·
CN1C[C@H](O)[C@H]2C[C@@H]1c1ccccc1O2 | · | – | – | – | – | – | · | ·
N#CCCC#N | · | – | – | – | – | – | · | ·
[Cl][Pt+2][Cl].[NH-]C1CCCCC1[NH-] (stereo not given) | 36 | – | – | – | – | 47 | 60 | 55 | PRMT1 confirm=–
Cc1ccc(S(=O)(=O)Oc2ccccc2C=C2C(=O)N(C)C(=O)N(C)C2=O)cc1 | 35 | – | – | – | – | 30 | 71 | 72 | PRMT1 confirm=–
O=C1NC(=O)C(=Cc2ccc(-c3ccc(F)cc3O)o2)C(=O)N1 | 25 | – | – | – | – | – | 73 | 86
CC1(C)C[C@H]2C=C(C=O)[C@]3(C=O)C[C@]3(C)[C@H]2C1 | 63 | – | – | – | – | – | 70 | –
SMILES | ABHD5-PLIN5 inh | LEDGF integ inh | rCAG binder | MBD2 inh | UHRF1 binding | PRMT1 inh | ABHD5 PLIN5 conf | HNF4 split-luc | others
CC1(CCl)CN1S(=O)(=O)c1ccccc1 (stereo not given) | – | – | – | – | – | – | · | ·
O=C(NCCN1CCC2(CC1)C(=O)NCN2c1ccccc1)c1ccccc1F | · | – | – | – | – | – | · | ·
COc1ccccc1-n1c(O)c(/C=C2\C=Nc3ccccc32)c(=O)[nH]c1=O | 29 | – | – | – | – | – | 24 | 28
Cc1nc2cc([N+](=O)[O-])ccc2c(=O)n1-c1cccc(Br)c1 | – | – | – | – | – | – | · | ·
Cn1cc(C(=O)OCC(=O)NC2(C#N)CCCC2)c2ccccc21 | – | – | – | – | – | – | · | ·
CN1C(=O)/C(=C/C=C/c2ccco2)C(=O)NC1=S | 26 | 60 | 35 | 23 | 72 | 40 | 74 | 49 | rCAG binder conf=–;dCAG dye counter=7.8;PRMT1 confirm=57;UHRF1 ctr MBD2=62;MBD2 confirm=22
O=C1NC(=O)N(Cc2ccccc2)C(=O)/C1=C\C=C\c1ccco1 | 28 | – | 55 | – | 28 | 36 | 97 | 64 | rCAG binder conf=–;dCAG dye counter=6.5;PRMT1 confirm=–
O=C(NCCN1CCC2(CC1)C(=O)NCN2c1ccccc1)c1ccc(F)cc1 | · | – | – | – | – | – | · | ·
CCOc1ccc(-n2c(O)c(/C=C3\C=Nc4ccccc43)c(=O)[nH]c2=O)cc1 | 29 | – | – | – | – | – | – | 38
CCN1/C(=C/C=C/C2=[N+](CC)c3ccccc3C2(C)C)C(C)(C)c2ccccc21 | 52 | – | – | – | – | 156 | 28 | 37 | PRMT1 confirm=131
Cc1ccc(N2C(=O)NC(=O)/C(=C\C=C\c3ccco3)C2=O)cc1 | 25 | 41 | – | – | – | – | 95 | 73 | IN multimer act=–;TRFRET interf=–;LEDGF integ conf=33
Nc1c(C(=O)NCC2CCCO2)c2nc3ccccc3nc2n1Cc1ccco1 (stereo not given) | 26 | – | – | 17 | – | – | 53 | 45 | UHRF1 ctr MBD2=–;MBD2 confirm=–
